# The sample as a whole holds a higher share of hits than the screen did.
# mHTT CaM bind: mHTT-calmodulin interaction abrogation | AID 1671202 | inhibition, % at 15 µM | AlphaScreen His-mHTT/GST-CaM binding, luminescence | 3.6% of 190,000 active | P42858
# Pf apPOL inh: Pf-apPOL DNA polymerase inhibition. Recombinant Pf-apPOL, molecular beacon fluorescence, 1.5 h. inhibition, % at 10 µM. 0.25% of 210,000 active
# Numbers stand for hits; n = inactive; x = not tested or not shown; ! = not active in a repeat. Rule as the data show it: active = inhibition above about 50%; inactive = the rest.
SMILES,mHTT CaM bind,Pf apPOL inh
COc1ccc(-c2n[nH]c(C)c2Oc2ccc(F)cc2)c(O)c1,n,n
COc1ccc(-c2cc(N3CCC(C(=O)Nc4cc(Cl)ccc4C#N)CC3)ncn2)cc1,n,n
CCCN=Cc1c(CCC)[nH]n(-c2nc3ccccc3s2)c1=O,n,n
O=C(CSc1nnc2ccc(-c3ccccn3)nn12)c1ccc(Cl)cc1,n,n
CCN(CC)c1nc(C)nc2sc(C(=O)Nc3cc(OC)ccc3OC)c(C)c12,n,n
CC(=O)N1N=C(c2ccc(C)c([N+](=O)[O-])c2)OC12CCCC2,n,n
CCc1cc(-c2[nH]ncc2-c2cnn(-c3ccccc3)c2)c(O)cc1O,94,n
CCn1c(N2CCC(C(=O)NCc3ccc4c(c3)OCO4)CC2)cc(=O)n(C)c1=O,n,n
Cc1ccc(CCNC(=O)C2CCN(c3nc4cccnc4s3)CC2)cc1,n,n
COc1cc(/C=C/c2ccc3cccc(O)c3n2)c(Cl)cc1O,63,n
COc1cccc2cc(-c3cc(=O)oc4cc(C)c(OCC=C(C)C)cc34)oc12,n,n
CN(C)c1ccc(Nc2nc(-c3ccccn3)cs2)cc1,100.3,n
c1cc(-c2noc(-c3ccoc3)n2)cc(N2CCCC2)n1,n,n
Cc1ccccc1CC(=O)NC1CCc2[nH]c3c(C)cccc3c2C1 (stereo unspecified),n,n
Cc1sc2ncn(CC(=O)NCc3ccccn3)c(=O)c2c1C,n,n
CCC(=O)Nc1ccc2c(N3CCCC3)ncnc2c1,n,n
CCc1ccc(CNC(=O)C2CCN(c3nnc(-c4ccccc4)o3)CC2)cc1,n,n
COc1ccc2oc(C)c(C(C)=O)c2c1,n,98
CN1C(=O)c2ccccc2Oc2ccc(C(=O)N3CCOCC3)cc21,n,n
CC1=NN(c2nc3ccccc3s2)C(=O)C1,94,n
COc1ccc(C(=O)ON=C2C(C)=CC(=O)C=C2C)cc1,55,n
c1ccc(-c2nc(Sc3nc(-c4ccccc4)nc4ccccc34)c3ccccc3n2)cc1,n,x
COc1ccccc1NC(=O)c1ccccc1Sc1ccc([N+](=O)[O-])cc1,n,n
COc1ccc(C(=O)N2CCC(C(=O)Nc3ccc(Br)cc3)CC2)cc1,n,n
COCCn1c(-c2ccccc2)cnc1SCC(=O)Nc1ccccc1,n,n
SMILES,mHTT CaM bind,Pf apPOL inh
O=C1N=c2ccc(Br)cc2=C1c1sc(=O)n(-c2ccccc2)c1O,n,n
Cc1cccc(NC(=O)COc2ccc(Br)cc2)n1,n,n
Cc1ccc(-c2nc(-c3ccc4nnn(C)c4c3)no2)c(C)c1,n,n
CCCCOc1ccc(-c2nc(C=Nc3cnc4cc(OC)ccc4c3)c(O)o2)cc1,n,n
O=C(NCc1cccs1)c1ccc(S(=O)(=O)NCc2ccc3c(c2)OCO3)o1,n,n
Nc1nc2ccccc2n1CCOc1ccc(Cl)cc1,n,n
CCc1ccc(N2CC(C(=O)NC(C)C)CC2=O)cc1 (stereo unspecified),n,n
Cc1cc(C)nc(NS(=O)(=O)c2ccc(NC(=O)C3C(C=C(Cl)Cl)C3(C)C)cc2)n1 (stereo unspecified),67.0,n
NS(=O)(=O)c1ccc(NC(=O)CSc2nnc(-c3ccco3)c(-c3ccco3)n2)cc1,n,n
COc1ccc2c(c1)CN(c1ccc(Br)cc1)CO2,n,n
Cc1ccc(SCCNC(=O)Nc2ccccc2)cc1,n,n
Nc1c(C(=O)Nc2ccc(Br)cn2)sc2nc3c(cc12)CCCCC3,n,n
COc1ccc(C(CCN2CCOCC2)c2c(O)cc(OC)cc2OC)cc1 (stereo unspecified),n,n
CCc1nc(NCCCN(C)C)c(C#N)c2c1COC(C)(C)C2,n,n
C=CCc1cc(OC)ccc1OCC(O)CN1CCN(c2ccc(OC)cc2)CC1 (stereo unspecified),50!,n
COC(=O)CNC(=O)NCCC1CCN(S(=O)(=O)c2ccc(C)cc2)CC1,n,n
Cc1ccsc1C1C(C#N)=C(N)Oc2n[nH]c(C(C)(C)C)c21 (stereo unspecified),n,n
N#CC1=C(N)SC(N)=C(C#N)C1c1ccc(O)cc1,n,n
CCCOc1ccc(C(=O)Nc2ccccc2[N+](=O)[O-])cc1,n,n
Cc1nn(S(=O)(=O)c2ccc(Br)cc2)c(C)c1Sc1ccc([N+](=O)[O-])cc1,n,n
CCc1nc2c(NC(=O)c3ccc(C(F)(F)F)cc3)cccn2n1,54,n
N#Cc1cccc(NC(=O)c2ccncc2)c1,x,n
CC1(C)CC(=O)C2=C(C1)Nc1ncnn1C2c1ccc(F)cc1 (stereo unspecified),n,n
CCCN1C/C(=C\c2cccc(OC)c2OC)C(=O)/C(=C/c2cccc(OC)c2OC)C1,50,n
O=C(Nc1ccccc1NC(=O)c1ccccc1)c1ccccc1,n,n
SMILES,mHTT CaM bind,Pf apPOL inh
O=C(CCN1C(=O)c2cccc([N+](=O)[O-])c2C1=O)Nc1ccc(Cl)cc1,n,n
Cc1nn(-c2ccccc2)c2nc(N3CCC(NC(=O)Cc4cccc(F)c4)CC3)sc12,n,n
O=CN1CCN(Cc2cc(Cl)cc(Cl)c2O)CC1,n,n
Cn1ccc2c(-c3ccc(F)cc3)cc3c(c21)C1CCC3C1 (stereo unspecified),n,n
COc1cc(C2C(C#N)=C(N)Oc3c2[nH]c(=O)[nH]c3=O)cc(OC)c1OC (stereo unspecified),n,97
COc1cccc(/C=C2\C(=O)NN(c3ccc(Br)cc3)C2=O)c1,n,n
O=C1NC(c2ccc(-c3ccc(F)cc3)o2)Nc2sc3c(c21)CCCC3 (stereo unspecified),63,n
COc1cc(C2C3=C(CCCC3=O)Nc3ccc4ncccc4c32)ccc1OCc1ccccc1 (stereo unspecified),100.0,n
COCCN(CCOC)c1ncnc2c1cnn2-c1ccc(C)cc1C,n,n
N#CC1=C(N)Oc2cc(O)c(C=Nc3ccc(Br)cc3)cc2C1c1ccco1 (stereo unspecified),100,n
COc1ccc(/C=C2\C=C(c3ccccc3)N(c3ccccc3O)C2=O)cc1,76,n
Cc1cc(O)c(CN(C)C)c2c1C(=O)C(=Cc1ccccc1)O2,n,n
CN1c2cc(C(=O)N3CCN(c4cccc(Cl)c4)CC3)ccc2C(=O)N2CCCCC21 (stereo unspecified),97,n
Cc1ccccc1C(=O)c1cn[nH]c1-c1ccccc1O,n,n
Cc1ccc(C)c(NCC(O)Cn2c(C)c(C)c3ccccc32)c1 (stereo unspecified),95.0,n
CCOC(=O)C1CCN(Cc2cc(=O)oc3cc(C)cc(C)c23)CC1,n,n
COCCN=C1Nc2ccccc2NC12CCCN(C(=O)Cc1c[nH]c3ccccc13)C2 (stereo unspecified),n,n
COc1ccccc1N1CCN(C/C=C/c2ccc(N(C)C)cc2)CC1,62,n
CCN1c2cc(C)ccc2-n2cccc2C12CCN(C(=O)NCCc1ccccc1)CC2,94,n
CCOc1ccc(/C=C2\Sc3ccccc3C2=O)cc1,n,n
Cc1ccsc1C=C1Oc2cc(OC(=O)c3ccc4c(c3)OCO4)ccc2C1=O,n,n
COCCNC(=O)Nc1ccc2nc(SC)sc2c1,n,n
Nc1ccc(Cl)cc1C(O)c1ccccc1 (stereo unspecified),n,n
N#CC1=C(N)Oc2cc(O)ccc2C1c1ccccc1Br (stereo unspecified),n,n
C=CCSc1nnc2c(n1)OC(c1ccc(F)cc1)N(C(C)=O)c1ccccc1-2 (stereo unspecified),n,n
